Consider 16 compounds from PubChem BioAssay (NCI).

Molecules are shown by their SMILES. This is part of a sample that, as a whole, favours compounds with a hit. Of some 83,000 tested, about 20% had one in any assay.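 Values shown are percent growth following 48 h exposure of cells in 96-well plates to a single concentration of compound; below 10 was considered active.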 Values without a mark were called inactive. Calls of active or inactive are those of the source.

For this assay, the system named is COLO 205 colon. Nature of the assay: NCI-60 one-dose screen, 48 h (100 = growth as untreated, 0 = no growth, -100 = all killed). The note with it: 10 µM.
As for `CC1(C)N=C(N)N=C(N)N1c1ccc(CCCCc2ccc(S(=O)(=O)F)cc2)cc1`, the growth was 41.9%.
Turning to `Cc1ccc(C(=O)C2CN(C)CCC2(O)c2ccc(C)cc2)cc1` (stereo unspecified), the growth was 131%.
With `O=S(=O)(O)c1ccc(-c2ccc([As](=O)(O)O)cc2)cc1`, the growth is 114%.
On to `O=C1NC(=O)C(CN2C(=O)C3(c4ccccc42)[C@H](Cl)C(=O)N3c2ccccc2)C(=O)N1` (stereo partly specified), for which the growth was 102%.
As for `O=[N+]([O-])c1cc([N+](=O)[O-])c(Cl)c(Cl)c1Cl`, the growth is -82.7% (active).
As for `C=CCC1(CC)C(=O)NC(=S)NC1=O`, the growth is 97.3%.
On to `C/C(=N/OC(=O)N(C)C)c1ccc(Cl)cc1Cl`, for which the growth is 110%.
The result for `CCC[CH2][Sn]([CH2]CCC)([CH2]CCC)[O]C(=O)CC` reads -86.7% (active).
With `O=C(NCc1ccc([N+](=O)[O-])cc1)Nc1ccc(S(=O)(=O)F)cc1`, the growth is 107%.
For the compound `n1nc(-c2nonc2-c2nn[nH]n2)n[nH]1`, the growth is 117%.
For `CNC(=O)Oc1ccccc1-c1ccccc1` the value was 113%.
The result for `CC1(C)N=C(N)N=C(N)N1c1ccc(OCCCCOc2ccc(S(=O)(=O)F)cc2)c(Cl)c1` reads 20.4%; that for `CCCCOC(=O)c1ccccc1C(=O)O.CCCCOC(=O)c1ccccc1C(=O)O.[Cu+2]`, 101%; that for `O=[N+]([O-])c1ccc2cnn(CSP(=S)(c3ccccc3)c3ccccc3)c2c1`, 101%.
For `NC(=O)C(Cl)Cl` the value was 113%; for `CCN(CC)c1ccc(C=C2C(=O)NC(=S)NC2=O)cc1`, 104%.
